According to PubChem BioAssay (NCI):
This is part of a sample that, as a whole, favours compounds with a hit. Of some 83,000 tested, about 20% had one in any assay.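 Step 1: grow cells in 96-well plates. Step 2: add test compound at a single concentration. Step 3: incubate 48 h. Step 4: record percent growth.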 Values without a mark were called inactive. Activity calls are given as the source filed them. Rule for the calls: active = growth percent below 10; inactive = the rest.

What follows are compounds tested on MDA-MB-231 breast (assay: NCI-60 one-dose screen, 48 h (100 = growth as untreated, 0 = no growth, -100 = all killed)). Conditions: 10 µM unless noted.
In the case of `CCCCNCCc1ccccn1`, the growth is reported as 114%. Work on `CNC(=O)Oc1cccc(OC)c1` yielded a growth of 93.3%. In the case of `C=C=[CH][Sn]([c]1ccccc1)([c]1ccccc1)[c]1ccccc1`, the growth is reported as -53.3% (active). `NC(=O)SCC(=O)Nc1ccc([As](=O)(O)O)cc1` gave a growth of 90.8%. For `C[C@]12CC[C@H]3[C@@H](C[C@@H]4N=C(c5ccc(O)cc5)S[C@@]45C[C@H](O)CC[C@]35C)[C@@H]1CC[C@@H]2O`, the growth was 56.2%. For `CC1(C)N=C(N)N=C(N)N1c1ccc(CCCCc2ccc(S(=O)(=O)F)cc2)cc1`, the growth was 46.7%. `Nc1c(Br)cc2c3c(cccc13)-c1ccccc1-2` gave a growth of 48.7%. `COc1cc2c(cc1OC)CN(C)C(C)C2` (configuration not stated) showed a growth of 110%. In the case of `CC(C)C1c2ccc(O)cc2Oc2nc(N)c(C#N)c(N)c21` (configuration not stated), the growth is reported as 89.9%. `c1ccc2nc(OCCN3CC3)ccc2c1` showed a growth of 75%. Work on `CC1(C)N=C(N)N=C(N)N1c1ccc(CNC(=O)Nc2ccc(S(=O)(=O)F)c(Cl)c2)c(Cl)c1` yielded a growth of 60.8%. With `c1ccc(-c2ccc3ccccc3[o+]2)cc1` the growth was 65%. For `CSc1ccccc1NP1(=O)OCC(C)([N+](=O)[O-])CO1` (configuration not stated), the growth was 105%. Work on `CC1COC(=O)C1` (configuration not stated) yielded a growth of 120%. `C[CH2][Pb]([CH2]C)([CH2]C)[O]C(=O)COc1ccccc1` showed a growth of 20.1%. With `COc1ccc(/C=C\c2cc(OC)c(OC)c(OC)c2)cc1N/C=C\C(=O)c1c[nH]c2ccccc12` the growth was 18.4%. `CCCC(C)(C)c1ccc2c(c1)OC(C)(C)[C@@H]1CC=C(C)C[C@@H]21` showed a growth of 108%.
